Measurements from PubChem BioAssay (NCI).
The panel holds about 83,000 compounds, 20% with a hit somewhere; the sample as a whole holds those more often.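 Interpretation: 100, growth as untreated; towards 0, rising growth inhibition; 0, no net growth; 0 to -100, cell death. Compounds scoring below 10 were considered active.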 Activity calls are given as the source filed them.

How the values were obtained:
Assay in all cases: NCI-60 one-dose screen, 48 h (100 = growth as untreated, 0 = no growth, -100 = all killed)
NCI-H322M lung = details: 10 µM
HOP-62 NSCLC = details: 10 µM
NCI-H460 lung = details: 10 µM
NCI-H522 lung = details: 10 µM
A549/ATCC NSCLC = details: 10 µM
DU-145 prostate = details: 10 µM
MALME-3M melanoma = details: 10 µM
SF-268 CNS = details: 10 µM
SF-295 CNS = details: 10 µM
SF-539 CNS = details: 10 µM
UACC-257 melanoma = details: 10 µM
M14 melanoma = details: 10 µM
HCT-15 colon = details: 10 µM
HT29 colon = details: 10 µM
SNB-75 CNS = details: 10 µM
PC-3 prostate = details: 10 µM
SK-MEL-5 melanoma = details: 10 µM
UACC-62 melanoma = details: 10 µM
SK-MEL-2 melanoma = details: 10 µM
HL-60(TB) leukemia = details: 10 µM unless noted

Measured: growth

O=C(/C=C/c1ccc(Cl)cc1Cl)c1nc2ccccc2n1Cc1ccc(F)cc1
active: HT29 colon 7.3%
inactive: NCI-H322M lung 69.7% | HOP-62 NSCLC 58.2% | NCI-H460 lung 43.8% | NCI-H522 lung 76.2% | A549/ATCC NSCLC 66.5% | DU-145 prostate 55.4% | MALME-3M melanoma 69.1% | SF-268 CNS 49.9% | SF-295 CNS 60.6% | SF-539 CNS 17.9% | UACC-257 melanoma 66.3% | M14 melanoma 59.8% | HCT-15 colon 11.8% | SNB-75 CNS 38.6% | PC-3 prostate 29.4% | SK-MEL-5 melanoma 74.5% | UACC-62 melanoma 40.1% | SK-MEL-2 melanoma 94.7% | HL-60(TB) leukemia 28%

CC(C)C[C@H](NC(=O)CNC(=O)C[C@H]1O[C@@H]2OC3(C)CC[C@H]4[C@H](C)CC[C@@H]([C@H]1C)[C@@]24OO3)B(O)O
active: HOP-62 NSCLC -17% | NCI-H522 lung -73.8% | MALME-3M melanoma -56.5% | SF-295 CNS -63.6% | SF-539 CNS -93.3% | UACC-257 melanoma -56.9% | M14 melanoma -43.8% | HT29 colon -56% | SNB-75 CNS -15.7% | PC-3 prostate 4.1% | SK-MEL-5 melanoma -90.2% | UACC-62 melanoma -86.6% | SK-MEL-2 melanoma -57.3% | HL-60(TB) leukemia 0.92%
inactive: NCI-H322M lung 51.6% | NCI-H460 lung 13.6% | A549/ATCC NSCLC 32.7% | DU-145 prostate 42.3% | SF-268 CNS 17.4% | HCT-15 colon 22.7%

CC[C@]12C=CCN3CC[C@@]4(c5ccc(OC)cc5N(C)[C@H]4[C@@](O)(C(=O)OC)[C@@H]1OC(=O)CCC[P+](C1CCCCC1)(C1CCCCC1)C1CCCCC1)[C@@H]32
inactive: NCI-H322M lung 24.5% | A549/ATCC NSCLC 14.1% | DU-145 prostate 15.7% | HCT-15 colon 76.6%
active: HOP-62 NSCLC 4.26% | NCI-H460 lung 4.64% | NCI-H522 lung -82.2% | MALME-3M melanoma -96.1% | SF-268 CNS -54.1% | SF-295 CNS -13.5% | SF-539 CNS -86.5% | UACC-257 melanoma -80.9% | M14 melanoma -78% | HT29 colon -56.7% | SNB-75 CNS -61.4% | PC-3 prostate -12% | SK-MEL-5 melanoma -98.4% | UACC-62 melanoma -97.3% | SK-MEL-2 melanoma -84.9% | HL-60(TB) leukemia -37.1%

CC[C@@]12CC(C(=O)OC)=C3Nc4cc5c(cc4[C@@]34CCN(C[C@H]3O[C@H]31)[C@@H]24)[C@@H]1[C@H](O5)[C@@H](O)[C@@]2(CC)CC(C(=O)OC)=C3Nc4cc(OC)ccc4[C@@]34CCN1[C@@H]24
active: NCI-H522 lung 2.96% | SF-295 CNS 0.382% | HCT-15 colon -38.1% | SNB-75 CNS -4.82% | SK-MEL-5 melanoma -85.1% | UACC-62 melanoma 3% | SK-MEL-2 melanoma -12% | HL-60(TB) leukemia -17%
inactive: NCI-H322M lung 25.1% | HOP-62 NSCLC 21.5% | NCI-H460 lung 15.9% | A549/ATCC NSCLC 25.7% | DU-145 prostate 50.7% | MALME-3M melanoma 21% | SF-268 CNS 38.5% | SF-539 CNS 21.7% | UACC-257 melanoma 54.3% | M14 melanoma 28.7% | HT29 colon 10.7% | PC-3 prostate 22.2%

COc1cc(OC)c(/C=C/C(=O)c2nc3ccccc3n2Cc2ccc(F)cc2)c(OC)c1
active: SNB-75 CNS 0.098%
inactive: NCI-H322M lung 104% | HOP-62 NSCLC 58.9% | NCI-H460 lung 58.9% | NCI-H522 lung 79.6% | A549/ATCC NSCLC 88.6% | DU-145 prostate 92.1% | MALME-3M melanoma 105% | SF-268 CNS 72.1% | SF-295 CNS 75.7% | SF-539 CNS 60.9% | UACC-257 melanoma 98.3% | M14 melanoma 103% | HCT-15 colon 78.9% | HT29 colon 90.2% | PC-3 prostate 71% | SK-MEL-5 melanoma 88.6% | UACC-62 melanoma 62.5% | SK-MEL-2 melanoma 104% | HL-60(TB) leukemia 67.7%

CCC[Se]C(=O)c1ccc(C(=O)[Se]CCC)s1
inactive: NCI-H522 lung 17.9%
active: NCI-H322M lung -33.4% | HOP-62 NSCLC -77.7% | NCI-H460 lung -11.9% | A549/ATCC NSCLC -46.2% | DU-145 prostate 9.92% | MALME-3M melanoma -82.4% | SF-268 CNS 3.6% | SF-295 CNS -85.7% | SF-539 CNS -84.7% | UACC-257 melanoma -53.7% | M14 melanoma -63.4% | HCT-15 colon -71% | HT29 colon -58.5% | SNB-75 CNS -31.2% | PC-3 prostate 4.67% | SK-MEL-5 melanoma -76.3% | UACC-62 melanoma -64.9% | SK-MEL-2 melanoma -24.1%

O=C(/C=C/c1ccco1)c1nc2ccccc2n1Cc1ccc(Br)cc1
inactive: NCI-H322M lung 62.2% | HOP-62 NSCLC 57% | NCI-H460 lung 32.4% | A549/ATCC NSCLC 47.3% | DU-145 prostate 28.1% | MALME-3M melanoma 44.2% | SF-268 CNS 45.4% | SF-295 CNS 53.5% | SF-539 CNS 26.7% | UACC-257 melanoma 36.9% | M14 melanoma 26.2% | HT29 colon 29.3% | SNB-75 CNS 33.6% | PC-3 prostate 34.2% | SK-MEL-5 melanoma 57.5% | UACC-62 melanoma 28.7% | SK-MEL-2 melanoma 46.2% | HL-60(TB) leukemia 16%
active: NCI-H522 lung 4.59% | HCT-15 colon 9.97%
